Data on eleven molecules can be found in article PMC5540273 (PLoS ONE, 2017).

Each structure is given as a SMILES string.

Some test systems named below: HCK; HIPK1; HIPK2; HIPK3; HIPK4; HPK1; HUNK; ICK; IGF1R.
Holding throughout (conditions): concentration: 1 μM, replicates: in singlicate; n = 1
The test system of the next test is T1, HASPIN.
T1 construct: gene GSG2
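Note: KINOMEscan kinase panel screen.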

On to `C[C@@H]1CC[C@@H](C(=O)Nc2ccccc2)CN1c1cc(-c2ccc3c(N)n[nH]c3c2)nc(N)n1` [GSK2286062], for which the “%Inh” value in the test with HASPIN came to 5%; with HCK it was 0%; with HIPK1, 0%; in the test on HIPK2 it was 0%; with HIPK3, 0%; in the test on HIPK4 it was 25%. Also, the “%Inh” value stood at 36% in the test with HPK1, 11% in the test on HUNK, 0% with ICK and 23% with IGF1R.
Consider `Fc1ccc(-c2ncn(C3CCNCC3)c2-c2ccnc(Oc3ccc(-c4ccccc4)cc3)n2)cc1` [SB-245391], for which the “%Inh” value came to 24% with HASPIN; 31% in the test on HCK; 5% in the test with HIPK1; 0% with HIPK2; 31% in the test on HIPK3; 27% in the test on HIPK4. In addition, the “%Inh” value is 29% with HPK1, 38% in the test on HUNK, 25% with ICK and 48% with IGF1R.
For `NCCCC(NC(=O)c1cc(Br)c(-c2ccnc3[nH]ccc23)s1)c1ccccc1.O=C(O)C(F)(F)F.O=C(O)C(F)(F)F` (centres unmarked) [GSK1287544], the “%Inh” value was found to be 95.7% in the test with HASPIN; 0% in the test on HCK; 39% with HIPK1; 14% with HIPK2; 62% with HIPK3; 82% in the test on HIPK4. In addition, the “%Inh” value is on record as 62% in the test on HPK1, 0% in the test with HUNK, 23% in the test with ICK and 2% in the test with IGF1R.
For `CCc1ccc(-c2ccc3c(c2)-c2c(cnn2C)S(=O)(=O)N3C)cc1`, the “%Inh” value in the test with HASPIN came to 0%; with HCK it was 0%; in the test with HIPK1, 0%; in the test on HIPK2, 0%; in the test on HIPK3 it was 11%; with HIPK4, 8%. For the same molecule, the “%Inh” value in the test with HPK1 is reported as 17%; in the test with HUNK, 0%; in the test with ICK, 4%; in the test on IGF1R, 4%.
On to `c1ccc(-c2cnc3nccnn23)cc1` [AH20685], for which the “%Inh” value in the test with HASPIN, in the test on HCK, in the test with HIPK1, in the test with HIPK2, in the test with HIPK3 and with HIPK4 was 0% each time. For the same molecule, the “%Inh” value with HPK1 is 37%; in the test with HUNK, 0%; in the test on ICK, 0%; in the test on IGF1R, 31%.
Turning to `COc1cc(Nc2nccc(N3CCC(NC(=O)Nc4cccc(C(C)=O)c4)C3)n2)cc(OC)c1OC` (centres unmarked) [GSK1379753], the “%Inh” value in the test with HASPIN is listed as 0%; in the test with HCK it was 0%; in the test on HIPK1, 0%; with HIPK2, 0%; in the test on HIPK3, 3%; with HIPK4, 0%. The “%Inh” value is 55% with HPK1, 0% with HUNK, 11% in the test on ICK and 0% in the test with IGF1R.
As for `COC(=O)Nc1nc2ccc(Oc3ccc(NC(=O)Nc4cc(C(F)(F)F)ccc4F)cc3)cc2n1C.Cl` [GW692089], the “%Inh” value is given as 50% with HASPIN; 0% in the test on HCK; 0% in the test with HIPK1; 3% in the test with HIPK2; 0% in the test on HIPK3; 69% with HIPK4. Besides, the “%Inh” value with HPK1 was found to be 0%; in the test on HUNK it was 12%; in the test on ICK, 0%; with IGF1R, 0%.
As for `CC(=O)N1CCN(c2ccc(Nc3nccc(-c4sc(C(C)C)nc4-c4cccc(NS(=O)(=O)c5cccc(Cl)c5)c4)n3)cn2)CC1` [GSK1660437], the “%Inh” value is listed as 0% in the test with HASPIN; 83% with HCK; 40% in the test with HIPK1; 5% in the test on HIPK2; 35% with HIPK3; 82% in the test on HIPK4. For the same molecule, the “%Inh” value in the test on HPK1 is 36%; in the test on HUNK, 0%; with ICK, 0%; in the test on IGF1R it was 0%.
On to `CSc1cccc2c(-c3ccncn3)c(-c3ccc(F)cc3)nn12` [GW514786], for which the “%Inh” value was determined as 17% in the test with HASPIN; 0% with HCK; 9% in the test with HIPK1; 0% in the test on HIPK2; 10% in the test on HIPK3; 32% in the test on HIPK4. For the same molecule, the “%Inh” value was 21% in the test with HPK1, 8% in the test with HUNK, 0% with ICK and 19% in the test on IGF1R.
Take `COc1cc(Nc2ncc3c(C)nc(-c4cc5ccccc5[nH]4)n3n2)cc(OC)c1OC` [GW869516]: the “%Inh” value came to 0% in the test on HASPIN; 16% in the test with HCK; 79% with HIPK1; 0% in the test with HIPK2; 0% in the test with HIPK3; 17% in the test on HIPK4. Moreover, the “%Inh” value came to 2% in the test with HPK1, 0% in the test with HUNK, 0% in the test on ICK and 0% in the test with IGF1R.
As for `CN(C)S(=O)(=O)c1cc(-c2ccc3nccc(-c4cccc(S(N)(=O)=O)c4)c3c2)cnc1N` [GSK1669921], the “%Inh” value turned out to be 71% with HASPIN; 0% in the test with HCK; 49% in the test with HIPK1; 36% with HIPK2; 44% in the test with HIPK3; 48% in the test on HIPK4. For the same molecule, the “%Inh” value in the test on HPK1 is 41%; in the test on HUNK, 0%; with ICK it was 44%; in the test on IGF1R it was 0%.
